GPR151 activ: activators of human GPR151, primary screen, cell-based, PathHunter beta-arrestin, luminescence | G-protein coupled receptor 151 (Homo sapiens), Q8TDV0 | PathHunter beta-arrestin GPR151 cells | activation, % at 11.2 µM | actives 1% (n = 650,000) | AID 1508602, 2020; in the data active means activation above about 4.9%;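 further: 0% = median of compound wells and 100% = cells with positive control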
MITF primary: MITF inhibitors, primary screen, biochemical, AlphaScreen, human; Microphthalmia-associated transcription factor (Homo sapiens), O75030; AlphaScreen MITF homodimerization, bead proximity signal; inhibition, % at 2.6 µM; actives 0.91% (n = 650,000); in the data active means inhibition above about 50%;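 further: 0% = vehicle wells with protein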
FBW7 act: FBW7 E3 ligase activators, primary screen, biochemical, AlphaScreen, human; F-box/WD repeat-containing protein 7 (Homo sapiens), Q969H0; AlphaScreen FBW7–phospho-cyclin E peptide binding, activator screen; normalized activity (activation), % at 26.1 µM; actives 0.13% (n = 650,000); in the data active means normalized activity above about 1.9%;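 further: purified mutant Fbw7 with reduced substrate affinity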
Target sequence (Q969H0 whole entry, looked up): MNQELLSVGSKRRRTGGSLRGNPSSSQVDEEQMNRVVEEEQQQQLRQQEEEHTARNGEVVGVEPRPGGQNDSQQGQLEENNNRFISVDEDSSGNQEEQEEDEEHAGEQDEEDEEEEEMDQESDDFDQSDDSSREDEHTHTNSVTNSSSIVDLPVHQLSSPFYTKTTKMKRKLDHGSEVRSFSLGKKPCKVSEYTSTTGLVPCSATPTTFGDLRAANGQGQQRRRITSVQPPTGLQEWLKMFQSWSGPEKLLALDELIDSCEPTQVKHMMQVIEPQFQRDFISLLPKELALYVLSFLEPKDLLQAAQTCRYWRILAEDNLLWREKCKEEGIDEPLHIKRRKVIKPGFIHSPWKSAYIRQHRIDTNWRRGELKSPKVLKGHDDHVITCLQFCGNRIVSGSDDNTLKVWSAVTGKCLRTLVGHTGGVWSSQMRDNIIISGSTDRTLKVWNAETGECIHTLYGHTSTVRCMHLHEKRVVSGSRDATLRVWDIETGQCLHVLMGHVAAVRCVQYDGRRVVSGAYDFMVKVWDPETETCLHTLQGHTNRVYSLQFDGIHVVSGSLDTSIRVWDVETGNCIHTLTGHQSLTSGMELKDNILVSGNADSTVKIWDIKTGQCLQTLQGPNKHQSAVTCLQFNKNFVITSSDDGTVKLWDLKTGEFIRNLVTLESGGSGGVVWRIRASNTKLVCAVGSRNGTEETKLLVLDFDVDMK
TEAD-YAP block: TEAD-YAP interaction inhibition, primary screen, TEAD-YAP interaction inhibitor project, luminescence, HEK-TIYL cells. TEAD-Gal4/YAP UAS-luciferase luminescence. inhibition, % at 9.12 µM. actives 1.4% (n = 640,000). AID 1259422, 2018; in the data active means inhibition above about 32%;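 further: 0% = median of test compound wells and 100% = reference inhibitor wells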
An asterisk follows results filed as active; ! = not confirmed by another sample. A selection: hits, their analogues and other compounds. The true share with any hit is near 3.5%.

SMILES	GPR151 activ	MITF primary	FBW7 act	TEAD-YAP block
C[C@@H](O)[C@@H]1NC(=O)[C@H]2CN(C(=O)Oc3cccc4ccccc34)CCN2C1=O	-1	13	0	0
COc1ccc2[nH]c3nc4cc(C)c(C)cc4nc3c2c1	0	-3	0	43*
Nc1ccc(C(=O)Nc2ccc3nc(NC(=O)C4CCCCC4)sc3c2)cc1	2	12	0	40*
Cc1cc(NCc2nc3ccccc3[nH]2)nc(-c2ccccc2)n1	0	-6	0	1
O=C(COc1ccc(Cl)cc1)Nc1nccs1	-3	1	0	19
O=C(Cc1cnc2ncnn2c1)N1CCc2c([nH]c3ccccc23)C1c1ccccn1 (stereo unspecified)	-1	10	0	35*
CCS(=O)(=O)Nc1cccc(N2CCC(NCc3ccc(C(F)(F)F)cc3)CC2)c1	0	5	0	-10
CCc1ccc(C(=O)/C=C/Nc2cccc(O)c2)cc1	3	-29	0	96*
COc1cc(CC(=O)OCC(=O)c2ccc(Br)cc2)cc(OC)c1OC	1	1	0	59*
Cc1ccc(-c2cccc3cnc(NC4CCC(C(=O)N5CCCC5)CC4)nc23)cn1 (stereo unspecified)	-2	10	1	45*!
CC(=O)Nc1cccc(NC(=O)c2ccc(Br)cc2)c1	-2	-11	0	-20
O=C(Nc1ccc(F)cc1)c1cccc(Cl)c1	-2	-5	0	-25
CC[n+]1c(/C=C/c2ccc(OC)c(OC)c2)ccc2ccccc21	1	15	1	59*
CCCNc1nc(Nc2ccncc2)nc2c1ncn2-c1ccccc1	-2	14	0	43*
Cc1cccc(Cn2ccn(-c3cccc(Cl)c3)c(=O)c2=O)c1	0	-13	0	51*
Nc1ccc(Oc2cccc(-c3ccc(N)cc3)c2)cc1	0	6	0	46*
Cc1oc(C)c(C(=O)O)c1CSc1ccccc1C(=O)O	1	5	0	3
CC(=O)N(C1=C(N(C)C)C(=O)c2ccccc2C1=O)c1ccc(Cl)c(Cl)c1	-4	15	-1	82*
COc1cc(Nc2nc(Nc3ccc(-n4ccnc4)cc3)nc3c2ncn3-c2ccccc2)cc(OC)c1OC	0	9	0	34*
COc1ccccc1OCCCC(=O)NCCc1ccccc1	2	2	0	1
COc1ccc(CCNC(=O)c2ccnc(-c3ccc(N4CCOCC4)nc3)c2)cc1	0	11	0	-8
CCN(CC)c1cc(-c2ccccn2)nc(-c2ccccc2)n1	-2	-9	0	6
CC1=C(C(=O)OCc2ccc3c(c2)OCO3)C(c2ccc(Cl)cc2)NC(=O)N1 (stereo unspecified)	0	11	0	77*
CN1CCN(c2ncn(-c3ccc(Nc4nccc(-c5cc(F)cc(N(C)C)c5)n4)cc3)n2)CC1	0	2	0	35*
COc1ccc(-c2cn3c(C(=O)N4CCN(c5ccccc5OC)CC4)csc3n2)cc1	0	2	0	-8
SMILES	GPR151 activ	MITF primary	FBW7 act	TEAD-YAP block
CC(=O)Nc1ccc(NC(=O)c2cnc(N3CCN(Cc4ccc5c(c4)OCO5)CC3)s2)cc1	-1	8	0	42*
Cc1nc2sccn2c1-c1csc(Nc2ccc(Br)cc2)n1	0	-6	0	49*
CN(C)c1ccc(/C=N/Nc2nc3ccccc3o2)cc1	-4	13	0	55*
Cc1ccccc1-c1nc2cc(NC(=O)c3cc([N+](=O)[O-])ccc3Cl)ccc2o1	0	-10	0	33*
CCN(CC)S(=O)(=O)c1cc(C(=O)Nc2ccc(Br)cc2)ccc1Br	0	15	0	-20
CC(C)n1cnc2c(Nc3ccccc3)nc(-c3ccc(C(N)=O)cc3)nc21	-1	-1	0	44*
OC1CCN(c2ncc(-c3ccc(Cl)cc3)cn2)CC1	-1	-7	0	-26
CC(=O)CC(=O)Nc1cc([N+](=O)[O-])ccc1C	0	6	0	-6
CCOC(=O)C(=O)N1N=C(c2cccc(Br)c2)CC1(O)C(F)(F)F (stereo unspecified)	0	-22	0	-79
OC(COc1ccccc1)CN1CCOCC1 (stereo unspecified)	0	-1	0	1
Fc1cc(-c2ccnc(Nc3ccc(-n4cnc(C(F)(F)F)n4)cc3)n2)cc(N2CCNCC2)c1	1	9	1	39*
CC(=O)c1[nH]c(C)c(C(=O)Nc2cc(Cl)ccc2C)c1C	0	17	0	-1
CCCNc1cc(C)nc(Nc2ccc(-n3ccnc3)cc2)n1	1	6	0	35*
COc1ccc(NC(=O)C(C)n2c(C)c3cnn(-c4ccccc4)c(=O)c3c2C)c(OC)c1 (stereo unspecified)	1	4	0	9
COc1ccc(N2C(=O)CC(Sc3ccccc3C(=O)O)C2=O)cc1 (stereo unspecified)	1	6	0	12
CNC(=O)c1ccccc1Nc1cc(NC(=O)Cc2ccccc2OC)ncc1C(F)(F)F	-1	18	0	83*
O=C(c1cc(COc2ccc(F)cc2Cl)on1)N1CCCC(O)C1 (stereo unspecified)	-1	9	0	-64
COc1ccc(NC(=O)c2cc(Br)ccc2Cl)cc1N1CCCC1=O	1	10	0	-14
O=C(/C=C\c1ccco1)Nc1ccc(-c2ccc(NC(=O)/C=C\c3ccco3)c(C(=O)O)c2)cc1C(=O)O	0	45	0	11
COc1cc(OC)cc(C(=O)Nc2c3c(nn2-c2ccccc2)CSC3)c1	0	3	0	8
CN1/C(=C/c2cccc[n+]2C)C=Cc2ccccc21	3	12	0	71*
O=C(O)c1cccc(NC(=S)N/N=C/c2cccc(O)c2)c1	1	8	0	15
Clc1ccc(-c2cn3nc4c(nc3n2)CCCC4)cc1	-2	-2	0	-20
COc1ccc(-c2ccc(C(=O)Nc3cc(OC)c(OC)c(OC)c3)s2)cc1	-3	24	0	36*
COc1ccc(N(C)S(=O)(=O)c2cc(Br)cc3c2N(C(C)=O)CC3)c(OC)c1	-1	-8	0	56*
Cc1ccc(C(=O)NCc2nc(-c3ccccc3)no2)c(C)c1	1	-14	0	-7
O=C(NCCCn1ccnc1)C1CC12CCN(C(=O)C1(c3ccccc3)CCCCC1)CC2 (stereo unspecified)	1	11	0	38*
Nn1c(SCC(=O)N2CCCC2)nnc1-c1ccc(Cl)cc1Cl	-1	-9	0	-4

High-throughput results: PubChem, The Scripps Research Institute Molecular Screening Center
